Compound activity deposited in PubChem BioAssay by National Center for Advancing Translational Sciences (NCATS).
In the library only some 8.7% were active in any assay of this set; here they are far more common.
VACV mCherry inh: vaccinia inhibition (mCherry reporter) | Vaccinia virus mCherry reporter infection, fluorescence | Potency, µM (top dose mostly 36.5 µM), without a hit: top-dose activity change, negative = inhibition, actives largely listed as inhibitors | hit rate 0.63% among 310,000; calls by dose curve; tested in A549 cells; also: nearly all actives have a fitted effect of over 35% in size
Pf growth 96h: P. falciparum growth inhibition at 96 hours; hit rate 6.9% among 320,000; Potency, µM (series often up to 28.7 µM), for the others: at the top dose activity change, negative = inhibition, actives largely listed as inhibitors; P. falciparum luciferase reporter growth, 96 h; AID 504834
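Erythrocytes infected with luciferase-expressing P. falciparum were dispensed at 2% hematocrit and 0.05% parasitemia (final), then incubated with compounds 96 hours at 37 C in 5% CO2. Luminescence after detection reagent addition reported growth.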
AMA1-RON2 inh: AMA1-RON2 (P. falciparum) interaction inhibition. Potency, µM (highest dose often 58.2 µM), inactives show at the top dose activity change, negative = inhibition, hits mostly inhibitors. hit rate 0.2% among 360,000. AlphaScreen AMA1-biotinylated RON2 peptide binding;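 also: 0% = vehicle wells and -100% = peptide control; nearly all actives have a fitted effect of over 45% in size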
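AMA1 (3D7) with his tag at 25 nM final met compounds first, then biotinylated RON2 peptide at 25 nM; detection used donor plus acceptor beads, 10 µg/mL apiece, read by AlphaScreen after 30 min at room temperature.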
Pf growth 48h: P. falciparum growth inhibition at 48 hours (one generation); P. falciparum luciferase growth in erythrocytes, 48 h; Potency, µM (top dose mostly 28.7 µM), without a hit: at the highest dose activity change, negative = inhibition, hits mostly inhibitors; hit rate 5.9% among 310,000; AID 504832
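Growth was read as firefly luciferase luminescence after a 48 h, 37 C, 5% CO2 exposure of compounds to reporter-bearing P. falciparum cultures (0.1% parasitemia, 2% hematocrit final) in Albumax-supplemented RPMI 1640.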
Vaccinia Venus: vaccinia inhibition (Venus reporter) | Vaccinia virus Venus reporter expression, fluorescence | Potency, µM (series often up to 36.5 µM), for the others: at the top dose activity change, negative = inhibition, usual class: inhibitors | hit rate 0.46% among 330,000 | AID 720580; calls by dose curve; tested in A549 cells; also: nearly all actives have a fitted effect of over 30% in size
Starred values were filed as active, the others as inactive; i = inactive; u = inconclusive; x = no result shown; [ ] = another dose, or the depositor's remark. Unless noted, calls follow the shape of the dose curve; as a rule, active = well fitted curve in the direction sought with a large enough effect; inconclusive = small, poorly fitted or top-dose-only effect, or another doubt; inactive = no such curve, though single readings can be large; an effect the other way counts as inactive or inconclusive. Unless noted, % is scaled to controls: 0 for no effect and ±100 for the full control effect; potency is read from the fitted curve at half-maximal effect.

SMILES | VACV mCherry inh | Pf growth 96h | AMA1-RON2 inh | Pf growth 48h | Vaccinia Venus
O=C(Nc1nc(-c2ccccn2)cs1)c1ccc([N+](=O)[O-])o1 | u | 2.33µM* | 2.3% | 2.94µM* | -13.0%
Cc1ccnc(NC(c2ccccc2F)c2ccc3cccnc3c2O)c1 (configuration not stated) | 15.8µM* | x | x | x | u
O=C(NCCSc1c[nH]c2ccccc12)c1ccccc1Cl | -13.3% | x | x | x | -12.9%
CC(C)C[C@H](NC(=O)OC(C)(C)C)c1nnc(SCc2ccccc2)o1 | x | x | 0.6% | 8.28µM* | x
O=C(c1cccc(Br)c1)c1cn(-c2ccccc2)nc1C(=O)c1ccccc1 | -11.0% | u | -3.6% | 4.65µM* | -1.9%
CCc1ccc(Sc2cc(C(=O)NCCCN3CCC(C)CC3)c3ccccc3n2)cc1 | -14.9% | x | x | x | -20.7%
CCCCNC(=O)c1cc2c(=O)n3cccc(C)c3nc2n(Cc2ccncc2)c1=N | x | -25.4% | -6.4% | 5.22µM* | x
CCCCCN1C(C(=O)c2ccccc2)=C(NC(=O)c2ccccc2Cl)c2ccccc2S1(=O)=O | i | x | x | x | 4.0%
CCOC(=O)C1(Nc2nccs2)Sc2ccccc2NC1=O (configuration not stated) | u | u | -8.1% | x | u
COCCCNc1nc2c(S(=O)(=O)c3ccc(C)c(C)c3)nnn2c2ccc(Cl)cc12 | -24.8% | x | x | x | -17.5%
CN(CC(=O)N1CCN(Cc2ccccc2)CC1)S(=O)(=O)c1ccc(Br)cc1 | -3.7% | 31.3% | -27.0% | u | -14.9%
Cc1cccc(N2CCN(C(=O)CCNS(=O)(=O)c3ccc4c(c3)CCN4C(=O)C3CC3)CC2C)c1 (configuration not stated) | -22.5% | x | x | x | -11.8%
S=C(NCCNC(=S)Nc1ccccc1Cl)Nc1ccccc1Cl | -10.0% | 9.28µM* | 36.7% | 9.28µM* | -2.9%
OCC1(Cc2cccc(Cl)c2)CCCN(Cc2cnn(-c3ccccc3)c2)C1 (configuration not stated) | x | -8.4% | -6.7% | 8.28µM* | x
C[C@]12c3[nH]c4ccc(Cl)cc4c3CCN1C(=O)[C@@H](CC(=O)NCC13CC4CC(CC(C4)C1)C3)C[C@@H]2C(=O)N1CCOCC1 | u | x | -11.7% | x | 12.6µM*
COc1ccc(NC(=O)c2c(-c3ccc(C)cc3)nnc3ccccc23)c(OC)c1 | -2.6% | x | x | x | -9.1%
O=C(C[n+]1cccc2ccccc21)c1ccc(NC(=O)c2ccccc2)cc1 | x | u | -5.3% | 2.08µM* | x
CN(C)CCCn1c(SCC(=O)N2c3ccccc3Sc3ccccc32)nc2ccccc2c1=O | u | 4.15µM* | -28.3% | 10.4µM* | 14.1µM*
COc1ccc(OC)c(-c2cc(C(=O)N3CCN(c4ncccn4)CC3)c3ccccc3n2)c1 | x | u | 0.2% | u | -7.5%
CCOc1ccccc1-n1nnc(S(=O)(=O)c2ccc(C)cc2)c1N | -3.6% | x | x | x | -1.4%
CCCCCCCCCCCC[n+]1ccc(C)c2ccccc21 | -11.2% | x | x | x | -9.5%
CCOC(=O)N1CCN(C(=O)c2cc(-c3ccc(OCC)cc3)nc3ccccc23)CC1 | x | 3.7µM* | 0.0% | 26.8% | x
CCN1CCN(c2nc(-c3ccncc3)nc3ccccc23)CC1 | x | 7.38µM* | x | 9.28µM* | x
CC(=O)Oc1ccc(-c2nc3ccccc3c(=O)o2)cc1 | x | 16.6% | -6.9% | u | x
COC(=O)c1cc2sccc2n1Cc1nc(-c2cccc(Cl)c2)oc1C | -10.2% | 9.28µM* | -0.6% | x | -14.0%
SMILES | VACV mCherry inh | Pf growth 96h | AMA1-RON2 inh | Pf growth 48h | Vaccinia Venus
CC(C)(C)OC(=O)NCc1ccc(CNC(=O)c2nc[nH]c2C(=O)N2CCN(c3ccccc3)CC2)cc1 | i | -27.0% | 91.2% | 13.1µM* | u
COc1ccc2c3c([nH]c2c1)C1CC2C(CC(O)C(OC)C2C(=O)O)CN1CC3 (configuration not stated) | -6.7% | 3.7µM* | 1.5% | 9.28µM* | 0.6%
COc1cc(Nc2cc(C)nc3nc(C)nn23)cc(OC)c1OC | -4.9% | -18.7% | 0.0% | 9.28µM* | -2.3%
CCC(=O)N1CCc2cc(CNC(=O)Nc3cc(C)ccc3C)ccc21 | -20.6% | x | x | x | -11.8%
O=[N+]([O-])c1ccc(Cl)c(S(=O)(=O)n2ccnc2)c1 | -9.2% | -4.7% | -15.0% | 2.94µM* | -4.2%
COc1ccc(C(=O)c2cnc3ccc(C)cc3c2S(=O)(=O)c2ccccc2)cc1 | -26.8% | x | x | x | -11.1%
CC(=O)Nc1ccc(C(=O)Nc2nc(-c3ccccn3)cs2)cc1 | x | u | -19.9% | u | x
Cc1ccccc1CNC(=O)CCCn1c(=O)c2cccn2c2cccnc21 | -7.0% | x | x | x | -21.1%
CC(C)(C)OC(=O)C(Cc1ccc(OC(C)(C)C)cc1)NC(=O)CNC(=O)OCc1ccccc1 (configuration not stated) | 11.2µM* | -1.4% | -21.6% | u | u
COc1ccccc1N1CCN(CC(O)COCCOc2ccc(Br)cc2)CC1 (configuration not stated) | -21.1% | 13.1µM* | -7.3% | -9.2% | -23.1%
Cc1nn(-c2cc(N3CCCC3)ccc2[N+](=O)[O-])c(=O)c2ccccc12 | u | u | -16.8% | x | -23.0%
CNCC(=O)NCC(=O)N[C@@H](Cc1ccccc1)C(=O)N[C@@H](CC(C)C)C(=O)O | i[3.33 µM] | x | x | x | -4.4%[3.33 µM]
Cc1nn(CCC(=O)N2CCN(c3ccccc3)CC2)c(C)c1S(=O)(=O)N1CCCC1 | -11.7% | x | x | x | -4.1%
COc1ccc(NC(=O)c2cc3c(s2)CCC(C)C3)cc1S(=O)(=O)N1CCOCC1 (configuration not stated) | u | 7.38µM* | -7.3% | u | u
COc1cccc(-c2nc(S(=O)(=O)c3ccccc3)c(N3CCCCC3)o2)c1 | -20.0% | x | x | x | -3.5%
CC(C)(C)OC(=O)[C@H](CCCCN)NC(=O)c1nc[nH]c1C(=O)NCCCCCN | i | 23.0% | 62.6% | -17.5% | u
CCCCc1nn2c(=O)cc(COC(=O)c3ccc(NC(=O)c4ccccc4Cl)cc3)nc2s1 | i | x | x | x | -5.4%
CC(=O)c1cc(F)ccc1OCC(=O)N1CCN(c2ccc(F)cc2)CC1 | x | -24.6% | -1.5% | 4.15µM* | x
CCOC(=O)c1ccc(N2C(=O)CC(N(Cc3ccc4c(c3)OCO4)C(=O)Nc3ccccc3)C2=O)cc1 (configuration not stated) | -1.6% | 9.28µM* | 18.6% | x | -8.4%
COc1ccccc1N1CCN(C(=O)c2cnn(-c3ccc(F)cc3F)c2C2CCNCC2)CC1 | -7.5% | x | x | x | -9.9%
